Laboratory results taken from PubChem BioAssay AID1159580 (chemical genetic matrix, 2015).
Hit rate of the full screen: of about 5,500 compounds, about 2,000 (36%) were called active. Inconclusive results (about 18%) are left out. No stated cut-off is given here; in the data, active means normalized growth mostly below about 0.91 (no sharp cut-off); inconclusive means no clear call, values can overlap the other calls; inactive means mostly above about 0.92. Some of the results follow.

Assay: chemical genetic growth profiling, strain panel (AID 1159580);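 further: tested at 20 µM; growth read once vehicle control cultures reached saturation at 30 °C; 1 = growth at the plate median or of vehicle wells; lower values mean less growth of the strain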
Settings: growth OD

Measured: normalized growth

COc1cc(-c2coc3cc(OCc4ccccc4)c(OC)c(O)c3c2=O)cc(OCc2ccccc2)c1OC
inactive: S. cerevisiae deletion strains, locus YAL013W, strain DEP1, active compounds read low 1.04 | S. cerevisiae deletion strains, locus YBR021W, strain FUR4, active compounds read low 1.01 | S. cerevisiae deletion strains, locus YBR229C, strain ROT2, active compounds read low 0.995 | S. cerevisiae deletion strains, locus YCL029C, strain bik1, active compounds read low 0.981 | S. cerevisiae deletion strains, locus YDL035C, strain GPR1, active compounds read low 1.03 | S. cerevisiae deletion strains, locus YDL074C, strain BRE1, active compounds read low 1.02 | S. cerevisiae deletion strains, locus YDL101C, strain DUN1, active compounds read low 0.99 | S. cerevisiae deletion strains, locus YDL185W, strain tfp1, active compounds read low 0.989 | S. cerevisiae deletion strains, locus YDL192W, strain arf1, active compounds read low 0.981 | S. cerevisiae deletion strains, locus YDR101C, strain arx1, active compounds read low 0.991 | S. cerevisiae deletion strains, locus YDR150W, strain NUM1, active compounds read low 1.01 | S. cerevisiae deletion strains, locus YDR162C, strain NBP2, active compounds read low 1.02 | S. cerevisiae deletion strains, locus YDR318W, strain mcm21, active compounds read low 0.992 | S. cerevisiae deletion strains, locus YDR388W, active compounds read low 0.981 | S. cerevisiae deletion strains, locus YDR502C, strain sam2, active compounds read low 0.991 | S. cerevisiae deletion strains, locus YEL061C, strain CIN8, active compounds read low 1.01 | S. cerevisiae deletion strains, locus YER110C, active compounds read low 0.974 | S. cerevisiae deletion strains, locus YER155C, strain BEM2, active compounds read low 0.999 | S. cerevisiae deletion strains, locus YER167W, strain BCK2, active compounds read low 1 | S. cerevisiae deletion strains, locus YGL078C, strain dbp3, active compounds read low 0.988 | S. cerevisiae deletion strains, locus YGL086W, strain mad1, active compounds read low 0.975 | S. cerevisiae deletion strains, locus YGL248W, strain PDE1, active compounds read low 0.973 | S. cerevisiae deletion strains, locus YGR078C, strain PAC10, active compounds read low 1 | S. cerevisiae deletion strains, locus YGR135W, strain pre9, active compounds read low 0.986 | S. cerevisiae deletion strains, locus YGR229C, strain SMI1, active compounds read low 1.04 | S. cerevisiae deletion strains, locus YGR252W, strain gcn5, active compounds read low 1.07 | S. cerevisiae deletion strains, locus YHR030C, strain SLT2, active compounds read low 0.989 | S. cerevisiae deletion strains, locus YHR079C, strain IRE1 (second series), active compounds read low 0.98 | S. cerevisiae deletion strains, locus YHR094C, strain hxt1, active compounds read low 0.978 | S. cerevisiae deletion strains, locus YHR129C, strain ARP1, active compounds read low 0.986 | S. cerevisiae deletion strains, locus YHR200W, strain rpn10, active compounds read low 0.988 | S. cerevisiae deletion strains, locus YIL066C, strain RNR3, active compounds read low 0.982 | S. cerevisiae deletion strains, locus YIL073C, strain SPO22, active compounds read low 0.969 | S. cerevisiae deletion strains, locus YIL125W, strain kgd1, active compounds read low 0.984 | S. cerevisiae deletion strains, locus YIR030C, strain dcg1, active compounds read low 0.988 | S. cerevisiae deletion strains, locus YJL095W, strain BCK1, active compounds read low 0.972 | S. cerevisiae deletion strains, locus YJL134W, strain LCB3, active compounds read low 0.993 | S. cerevisiae deletion strains, locus YJL168C, strain set2, active compounds read low 0.977 | S. cerevisiae deletion strains, locus YJL187C, strain SWE1 (second series), active compounds read low 0.968 | S. cerevisiae deletion strains, locus YJR043C, strain POL32, active compounds read low 1.04 | S. cerevisiae deletion strains, locus YJR075W, strain HOC1, active compounds read low 1.01 | S. cerevisiae deletion strains, locus YKL009W, strain mrt4, active compounds read low 0.968 | S. cerevisiae deletion strains, locus YKL068W, active compounds read low 0.992 | S. cerevisiae deletion strains, locus YKL085W, strain MDH1 (second series), active compounds read low 1.03 | S. cerevisiae deletion strains, locus YKL085W, strain MDH1, active compounds read low 1.03 | S. cerevisiae deletion strains, locus YKL190W, strain CNB1, active compounds read low 1.01 | S. cerevisiae deletion strains, locus YKR001C, strain vps1, active compounds read low 0.964 | S. cerevisiae deletion strains, locus YLR039C, strain RIC1, active compounds read low 1.05 | S. cerevisiae deletion strains, locus YLR058C, strain SHM2, active compounds read low 0.989 | S. cerevisiae deletion strains, locus YLR102C, strain apc9, active compounds read low 0.98 | S. cerevisiae deletion strains, locus YLR262C, strain YPT6, active compounds read low 1.08 | S. cerevisiae deletion strains, locus YLR268W, strain sec22, active compounds read low 0.967 | S. cerevisiae deletion strains, locus YLR330W, strain CHS5, active compounds read low 0.994 | S. cerevisiae deletion strains, locus YLR342W, strain FKS1 (second series), active compounds read low 1.02 | S. cerevisiae deletion strains, locus YLR371W, strain rom2, active compounds read low 0.97 | S. cerevisiae deletion strains, locus YLR418C, strain cdc73, active compounds read low 0.983 | S. cerevisiae deletion strains, locus YML016C, strain PPZ1, active compounds read low 0.991 | S. cerevisiae deletion strains, locus YML032C, strain rad52, active compounds read low 1 | S. cerevisiae deletion strains, locus YML124C, strain tub3, active compounds read low 0.983 | S. cerevisiae deletion strains, locus YMR078C, strain ctf18, active compounds read low 0.975 | S. cerevisiae deletion strains, locus YMR223W, strain ubp8, active compounds read low 0.99 | S. cerevisiae deletion strains, locus YMR307W, strain GAS1, active compounds read low 1.12 | S. cerevisiae deletion strains, locus YNL067W, strain RPL9B, active compounds read low 0.984 | S. cerevisiae deletion strains, locus YNL233W, strain BNI4, active compounds read low 0.977 | S. cerevisiae deletion strains, locus YNL250W, strain rad50, active compounds read low 0.971 | S. cerevisiae deletion strains, locus YNL271C, strain bni1, active compounds read low 0.981 | S. cerevisiae deletion strains, locus YNL298W, strain CLA4, active compounds read low 0.982 | S. cerevisiae deletion strains, locus YNL307C, strain MCK1, active compounds read low 0.969 | S. cerevisiae deletion strains, locus YNL322C, strain KRE1, active compounds read low 0.999 | S. cerevisiae deletion strains, locus YNR052C, strain pop2, active compounds read low 0.991 | S. cerevisiae deletion strains, locus YOL006C, strain TOP1, active compounds read low 0.936 | S. cerevisiae deletion strains, locus YOL012C, strain htz1 0.883 | S. cerevisiae deletion strains, locus YOL147C, strain pex11, active compounds read low 0.989 | S. cerevisiae deletion strains, locus YOR061W, strain CKA2, active compounds read low 0.989 | S. cerevisiae deletion strains, locus YOR069W, strain VPS5, active compounds read low 0.99 | S. cerevisiae deletion strains, locus YOR136W, strain idh2, active compounds read low 0.98 | S. cerevisiae deletion strains, locus YOR144C, strain elg1, active compounds read low 1 | S. cerevisiae deletion strains, locus YOR184W, strain ser1, active compounds read low 0.979 | S. cerevisiae deletion strains, locus YOR316C, strain cot1, active compounds read low 0.981 | S. cerevisiae deletion strains, locus YPL055C, strain LGE1, active compounds read low 0.987 | S. cerevisiae deletion strains, locus YPR119W, strain clb2, active compounds read low 0.981 | S. cerevisiae deletion strains, locus YPR141C, strain kar3, active compounds read low 0.963 | S. cerevisiae deletion strains, locus YPR163C, strain tif3, active compounds read low 0.989 | S. cerevisiae deletion strains, locus YPR167C, strain met16, active compounds read low 0.988 | S. cerevisiae deletion strains, strain wtn01, active compounds read low 0.981 | S. cerevisiae strains, strain wild type, active compounds read low 1
